# Legend:
# Experiment in all cases: PBM binding z-score (relative to random genomic background probes); higher = stronger binding; sequences stand for … in GC…GCGATTGACAGCGTAGAATGAAGG
# [1] = test system: FXR:RXRa (NR concentration 270 nM, RXRa partner concentration 90 nM)
# Summary of the method: (§1)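 Custom Agilent 4×180K protein-binding microarrays carried double-stranded probes. Their 34-nt variable regions held direct-repeat seeds, single-nucleotide variants, half-site ablations and random human genomic background sequences. Arrays were incubated 1 h with ligand-free nuclear receptor dimers in PBS pH 7.4, 2% milk, 0.02% Triton X-100, 1 mM DTT, 0.2 mg/mL BSA and 0.4 mg/ml salmon testes DNA. Antibodies against each partner (one per run) detected binding, and scanned fluorescence was regression-normalized. Binding z-scores use random background probes as reference.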
# [2] = test system: LXRa:RXRa (NR concentration 270 nM, RXRa partner concentration 90 nM)
# Summary of the method: as §1
# [3] = test system: LXRa homodimer (NR concentration 270 nM)
# Summary of the method: as §1
# [4] = test system: LXRb:RXRa (NR concentration 270 nM, RXRa partner concentration 90 nM)
# Summary of the method: as §1
# [5] = test system: LXRb homodimer (NR concentration 270 nM)
# Summary of the method: as §1
# [6] = test system: PPARa:RXRa (NR concentration 270 nM, RXRa partner concentration 90 nM)
# Summary of the method: as §1
# [7] = test system: PPARg:RXRa (NR concentration 180 nM, RXRa partner concentration 90 nM)
# Summary of the method: as §1
# [8] = test system: PPARg:RXRa 270nM:90nM, anti-RXR (NR concentration 270 nM, RXRa partner concentration 90 nM)
# Summary of the method: as §1
# [9] = test system: PPARg:RXRa 30nM:10nM, anti-RXR (NR concentration 30 nM, RXRa partner concentration 10 nM)
# Summary of the method: as §1
# [10] = test system: PPARg:RXRa 90nM:30nM, anti-RXR (NR concentration 90 nM, RXRa partner concentration 30 nM)
# Summary of the method: as §1
# [11] = test system: PPARg:RXRa DBDmut IVT, anti-RXR (DBD mutation: RXRa K156A/R161A, NR concentration 270 nM, RXRa partner concentration 90 nM)
# Summary of the method: as §1
# [12] = test system: PPARg:RXRa IVT, anti-PPARg (NR concentration 270 nM, RXRa partner concentration 90 nM)
# Summary of the method: as §1
# [13] = test system: PPARg DBDmut:RXRa IVT, anti-PPARg (DBD mutation: PPARg1 K132A/R137A, NR concentration 270 nM, RXRa partner concentration 90 nM)
# Summary of the method: as §1
# [14] = test system: PPARg DBDmut IVT, anti-PPARg (DBD mutation: PPARg1 K132A/R137A, NR concentration 270 nM)
# Summary of the method: as §1
# [15] = test system: PPARg homodimer (NR concentration 180 nM)
# Summary of the method: as §1
# [16] = test system: PXR:RXRa (NR concentration 270 nM, RXRa partner concentration 90 nM)
# Summary of the method: as §1
# [17] = test system: PXR homodimer (NR concentration 270 nM)
# Summary of the method: as §1
# [18] = test system: RARa:RXR (NR concentration 270 nM, RXRa partner concentration 90 nM)
# Summary of the method: as §1
# [19] = test system: RARa homodimer (NR concentration 270 nM)
# Summary of the method: as §1
# [20] = test system: RARb:RXRa (NR concentration 270 nM, RXRa partner concentration 90 nM)
# Summary of the method: as §1
Sequence,PBM binding z-score [1],PBM binding z-score [2],PBM binding z-score [3],PBM binding z-score [4],PBM binding z-score [5],PBM binding z-score [6],PBM binding z-score [7],PBM binding z-score [8],PBM binding z-score [9],PBM binding z-score [10],PBM binding z-score [11],PBM binding z-score [12],PBM binding z-score [13],PBM binding z-score [14],PBM binding z-score [15],PBM binding z-score [16],PBM binding z-score [17],PBM binding z-score [18],PBM binding z-score [19],PBM binding z-score [20]
CAAACTAGGTCAGAACAGGACAGTGAAGGATGAT,1.81,1.26,0.299,0.616,0.235,3.34,5.81,4.56,2.45,3.64,7.14,7.34,4.2,3.64,1.77,1.06,0.211,1.32,1.02,3.24
AGAATGAGGTTACCAAAGATCAGAGAAACGCTTG,2.03,6.18,0.173,3.6,-0.0648,3.32,2.75,2.19,0.774,1.78,3.76,3.32,1.01,0.709,0.304,1.28,0.161,2.02,0.489,2.09
TCGAGTAGGTTAGGGGCCTTCAGAATGGCGTCGA,-0.193,-0.323,-0.797,-0.221,-0.986,0.54,0.638,2.19,0.926,2.03,1.32,1.07,-0.729,-0.939,-0.145,-0.478,-0.829,-0.114,-1.13,0.24
TGTCAAAGTTCAAAAGTAACGTAAGTATCCACAC,6.34,6.07,4.09,4.04,2.53,4.83,7.77,6.63,4.65,6.63,-0.0254,3.6,1.92,2.39,1.89,4.46,3.74,3.65,1.1,4.6
CCTTACGGGACACTCCAGGTTATAGCATCGGAGT,0.0463,0.511,0.714,-0.359,-0.449,0.0174,0.619,-0.335,-0.0425,-0.27,0.616,0.708,-0.0587,-0.578,0.252,0.0254,0.23,0.561,-0.181,0.356
TTTCCAAGGTGAGCTGAGGTCGTTGATCCAACTC,2.71,1.69,-0.117,0.979,-0.192,1.94,0.0102,1.07,0.576,0.913,1.18,2.2,0.272,0.546,0.272,4.97,1.26,2.04,-0.538,2.1
ATCGAAAGGTGGAAGGTGAGTATACCCACCCGAA,0.216,0.0772,-0.308,0.022,-0.0817,1.53,1.53,2.05,0.816,1.58,-0.723,0.561,0.498,0.266,0.464,0.15,-0.16,0.474,-0.403,0.83
TCTATTAGTTGATTAGGGCAGCCGAAACAGCGGA,0.608,0.627,0.0696,0.52,0.663,1.01,0.0121,1.92,3.66,2.93,1.91,1.17,1.45,0.97,0.935,0.355,0.226,0.394,0.461,0.624
GCATATAGGTAATACAAGGTGAGAGTCCGATTGT,0.288,0.937,-0.139,0.0719,-0.459,0.92,1.14,1.19,0.605,0.684,4.28,3.14,1.33,0.73,0.397,0.114,0.184,1.59,0.608,0.335
TTACCAAGATGAGCTGAGGTCGTTGATCCAACTC,0.71,0.408,0.0791,0.458,-0.782,0.853,0.0458,0.511,0.543,0.66,0.238,0.101,-0.000343,-0.456,0.0396,1.87,0.628,1.35,-0.33,0.279
ACTAGCAGGCCAAGGGTCACTTAAGATTAGTCCG,2.62,2.89,0.394,3,-0.323,4.28,8.13,7.44,5.78,8.65,1.3,3.66,0.182,-0.252,2.04,3.33,-0.0435,4.13,0.362,3.39
ACTAGTTGGTCAGCTGAGGTCAAACACAATTCGG,3.81,4.24,4.08,4.26,1,4.22,1.65,2.34,0.396,1.55,1.45,2.49,0.694,0.579,3.02,6.03,3.32,5.18,2.07,3.62
CCTATTAGATGACCATAAGGGCAACCGAAGCTCG,0.824,0.35,0.303,0.273,0.565,0.419,0.753,0.324,0.147,0.0156,-0.108,0.24,0.781,-0.21,1.46,0.624,0.912,0.938,2.1,1.4
CCAACGAGGGCATGAGTTGATAGCAAATGCCGAT,0.351,0.134,-0.411,-0.153,-0.701,0.994,1.05,0.858,-0.155,0.242,1.66,1.08,-0.303,-0.467,-0.0585,0.213,-0.173,0.447,-0.402,1.69
CGACCAAGGTCAAAGGTCAGTGAAGAGATGACGG,8.72,6.8,3.14,6.54,1.18,7.07,11.3,9.46,9.86,10.4,4.11,6.17,1.79,0.574,5.46,7.16,1.55,9.08,2.47,5.95
CCTACTGGGCTAAAGGTCATTGATTCCAATGCTC,4.68,4.85,4.14,4.48,0.6,6.09,11.2,9.38,9.13,10.4,4.37,6.31,-0.17,-0.112,4.02,4.97,1.35,5.44,0.872,4.26
CCTACTGGGCCAAAAAGGTCATTGTTGCCGATAA,3.25,4.03,2.95,4.03,0.141,4.47,2.62,4.03,1.19,2.96,3.95,3.99,-0.0573,-1.07,2.39,4.29,1.92,4.33,0.787,3.56
TCTAGCAGGCCCGAGGGTCACTCAAGAGGTACGG,0.726,0.983,-0.649,1.04,-1.35,1.96,0.501,1.33,1.57,1.42,0.262,-0.284,-0.445,-0.801,0.169,1.35,-0.577,2.07,-0.992,1.94
TAGCCTTGGTCATGGGCCAGTATACCACGCGAAC,-0.772,-0.685,-0.571,-0.54,-1.16,-0.311,0.351,-0.0225,-0.592,-0.107,-1.28,0.113,-0.568,-0.717,-0.713,-0.329,-0.952,-0.342,-1.21,0.734
GCTCGGATGACAAGGTCAGAGCTTTGTCCGTAGA,0.982,1.15,-0.396,0.805,-1.32,1.93,0.116,0.444,-0.707,-0.161,0.0806,0.0489,-1.27,-1.25,0.624,1.51,-0.626,2.09,-1.1,2.61
TTACCAAGATGAAGGTCGTTGATCCCTCTGTAGA,1.47,1.91,-0.0555,1.48,-0.663,1.33,0.406,1.7,1.5,1.72,0.471,0.0475,0.286,0.663,0.704,1.15,-0.0787,1.18,0.48,0.617
TCGAGTAGGTTAGTCTGGGCATTCAGCCAACATA,-0.238,-0.131,-0.19,-0.216,-1.35,0.169,-0.258,0.528,0.844,0.781,1.92,1.79,-0.593,-0.623,-0.00252,-0.302,-0.724,-0.271,-0.668,-0.185
CGCGAAAGGTCGTGCTCAGGTGAGTATACCAAAC,5.65,3.9,0.199,3.55,-0.0921,4.89,3.65,4.46,0.769,2.86,0.794,1.92,0.376,-0.142,2.14,3.61,0.0719,4.63,0.019,4.18
ATATGTTGGTTATCGGGTCATTCAGTTTGCGCAT,2.39,2.42,1.49,2.76,1.77,2.86,1.7,2.19,0.577,1.65,2.6,3.36,1.53,2.49,2.81,3.49,7.6,3.19,2.08,2.05
GTGACTGGGGCAAAGCAGGTTACCATAAGGTTGG,0.845,0.956,0.27,0.924,-0.272,2.5,2.32,2.83,0.397,1.36,4.87,5.02,1.15,0.645,0.994,0.926,-0.0315,1.99,-0.0502,1.14
ATAGGTAGGTTAGCTGGGGTCATTCAGACTAGGC,4.92,5.76,2.97,4.81,1.29,4.82,2.59,3.65,1.45,2.69,2.88,2.9,1.18,0.716,3.23,6.38,4.41,5.88,1.73,3.2
TCTCGGAGGACACCAAGGTCAGAGCTTTCCAGAG,1.66,1.05,0.191,1.09,-0.834,1.86,0.127,1.65,2.01,1.76,1.32,1.11,-0.509,-0.885,1.73,2.54,2.65,2.17,-0.289,3.27
GATACAGGGTCAGCTAGAGGCCAGTGTATGGAAA,4.14,2.46,-0.408,2.42,-0.768,4.11,3.25,3,1.16,1.86,0.823,2.25,0.256,-0.378,3.5,3.29,0.17,4.54,-0.191,4.15
TCCAGTAGGTTAGGGGCATTCAGAATGGCGTCGA,0.986,0.635,-0.245,1.19,-0.0601,1.72,1.87,3.55,2.86,3.05,3.35,2.67,-0.472,0.307,1.01,0.69,0.251,0.878,-0.317,1.22

# — the supplement of paper PMC6555819
